# NIH3T3 tox – Cytotoxic Profiling in NIH 3T3 Cell Line of Diverse Libraries Using Quantitative High-Throughput Screening. NIH 3T3 viability, CellTiter-Glo ATP luminescence, 48-72 h. 94,000 tested, 4.3% active. Potency, µM (top dose mostly 96.7 µM), hits mostly inhibitors; further: nearly all actives have a fitted effect of over 55% in size
#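 Mouse fibroblast NIH 3T3 cells, 400 per well, received compound via pintool and were incubated for 48 or 72 hr prior to CellTiter-Glo ATP luminescence measurement.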
# hNpr1 antagonist – Natriuretic polypeptide receptor (hNpr1) antagonism - Primary qHTS; Atrial natriuretic peptide receptor 1 (Homo sapiens), P16066; HEK293 hNpr1 GloSensor cGMP, ANP-stimulated luminescence; 76,000 tested, 1.6% active; Potency, µM (series often up to 46.3 µM), hits mostly inhibitors; calls by dose curve; further: nearly all actives have a fitted effect of over 60% in size
#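 HEK293 cells stably expressing human Npr1 and cGMP GloSensor pGS-40F, loaded 2 h with 2% GloSensor reagent, given compound 30 min at room temperature. Luminescence read before and 20 min after 0.1 nM hNppA.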
# HEK cytotox – Cytotoxic Profiling in HEK 293 Cell Line of Diverse Libraries Using Quantitative High-Throughput Screening | HEK 293 viability, ATP luminescence (CellTiter-Glo), 48-72 h | Potency, µM (titrated, usually from 115 µM), actives largely listed as inhibitors | 94,000 tested, 6.6% active | AID 1345083, 2018; further: nearly all actives have a fitted effect of over 60% in size
#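 ATP-coupled CellTiter-Glo luminescence served as viability read-out, recorded 10 min after reagent addition at room temperature. HEK 293 cells, 250 cells/well, had been incubated with pintool-transferred compound for 48 or 72 hr at 37 degree Celsius.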
# FLuc inh – Firefly luciferase inhibition profiling of diverse chemical library using quantitative high-throughput screening; Luciferin 4-monooxygenase (Photinus pyralis), P08659; AID 1347043, 2019; 76,000 tested, 2.5% active; Potency, µM (series often up to 115 µM), usual class: inhibitors; purified P. pyralis luciferase, luminescence, biochemical; further: nearly all actives have a fitted effect of over 65% in size
# Target sequence (P08659 whole entry, looked up): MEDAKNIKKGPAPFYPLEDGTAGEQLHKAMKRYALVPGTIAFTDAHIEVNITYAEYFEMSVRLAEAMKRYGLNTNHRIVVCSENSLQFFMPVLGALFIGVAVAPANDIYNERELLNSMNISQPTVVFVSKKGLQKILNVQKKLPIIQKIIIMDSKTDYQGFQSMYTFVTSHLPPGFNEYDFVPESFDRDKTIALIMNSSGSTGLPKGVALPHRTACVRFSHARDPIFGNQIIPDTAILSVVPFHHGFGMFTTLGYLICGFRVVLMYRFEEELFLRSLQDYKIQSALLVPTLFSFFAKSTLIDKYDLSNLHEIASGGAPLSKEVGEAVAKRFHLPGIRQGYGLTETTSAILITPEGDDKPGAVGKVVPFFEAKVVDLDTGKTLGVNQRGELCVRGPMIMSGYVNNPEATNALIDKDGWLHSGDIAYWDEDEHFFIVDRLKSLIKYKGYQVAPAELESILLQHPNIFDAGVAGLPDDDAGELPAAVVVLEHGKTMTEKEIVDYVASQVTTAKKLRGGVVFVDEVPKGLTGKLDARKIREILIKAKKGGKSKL
#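 FLuc 10nM, D-luciferin 10uM, ATP 10uM, Mg acetate 10mM, Tris acetate pH 7.5, Tween/BSA; cpd qHTS; enzyme added last; CCD luminescence.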
# A number is an active result; – = inactive; ? = inconclusive; · = no result given. In the library only some 11% were active in any assay of this set; here they are far more common. Unless noted, the call rests on the fitted dose curve; in most records, active means well fitted curve in the direction sought with a large enough effect; inconclusive means small, poorly fitted or top-dose-only effect, or another doubt; inactive means no such curve, though single readings can be large; an effect the other way counts as inactive or inconclusive.
SMILES,NIH3T3 tox,hNpr1 antagonist,HEK cytotox,FLuc inh
Cn1ccnc1C(=O)N1CCCCCCNC(=O)[C@@H]2C[C@@H](c3nc(-c4cccnc4)no3)C[C@@H]21,–,–,–,–
Cc1ccc(C)c(Cn2c(-c3ccc(Cl)cc3)nc(C)c(CCO)c2=O)c1,?,–,?,–
O=C(NCC(F)(F)F)C1CCN(Cc2ccccc2-c2cccnc2)CC1,–,·,–,·
COc1ccc(-c2noc([C@@H]3Cc4nc[nH]c4CN3C(=O)Nc3ccccc3)n2)cc1,?,?,?,31.6µM
Cn1nc(C(=O)NC2CCCc3c2[nH]c2ccccc32)c2ccccc2c1=O (centres undefined),?,–,35.5µM,–
CC1CCN(c2ccc(CNC(=O)c3ccc4c(c3)C(O)CCCCCN4C)cc2)CC1 (centres undefined),40µM,–,?,–
COc1cccc(CNC(=O)CN2C(=O)NC3(CCC(C(C)(C)C)CC3)C2=O)c1 (centres undefined),?,–,?,–
CN(C(=O)c1csc(Cc2ccccc2)n1)C1CCCN(CCc2ccccc2)C1 (centres undefined),–,–,?,–
O=C(C1CCCCN1Cc1ccc(-c2cccs2)cc1)N1CCC(c2ccccc2)CC1 (centres undefined),?,·,–,·
N#Cc1cccc(NC(=O)N2Cc3[nH]cnc3C[C@H]2c2nc(-c3ccc(Cl)cc3)no2)c1,79µM,–,?,–
COc1ccc(-c2ccc3c(n2)CN(CCOc2ccccc2)C(=O)CO3)cc1,?,?,?,–
N#Cc1ccccc1CN1CCNc2nc(CNCc3cnccn3)n(Cc3ccccc3)c2C1=O,?,–,–,–
CCCCc1ccc(NC(=O)c2ccc3c(c2)N(S(C)(=O)=O)CC3)cc1,–,–,–,–
CCOC(=O)C1CCCN(C(=O)c2cn3cc(-c4cccc(C(F)(F)F)c4)sc3n2)C1 (centres undefined),–,·,–,·
CCn1cc(-c2ccc(Cl)cc2)cc1C(=O)N1CCN(c2ccccn2)CC1,?,?,?,–
C[S+](=O)([O-])Nc1cccc(-c2nc(N3CCOCC3)cc3c2CN(CC2CC2)C3=O)c1,?,–,–,–
CCOCCCNC(=O)N1CC(Oc2ccc(-c3nc(-c4ccccc4)no3)cc2)C1,–,0.56µM,?,?
CN1c2cc(C(=O)Nc3ccc(Cl)c(Cl)c3)ccc2C(=O)N2CCCCC21 (centres undefined),–,–,?,–
Cc1ccccc1N1CCN(C(=O)c2ccc(Cn3ccn4nc5c(c4c3=O)CCCC5)cc2)CC1,?,–,20µM,–
O=C(NCc1cc2n(n1)CCCNC2)C1Cc2ccccc2S(=O)(=O)N1 (centres undefined),–,–,–,–
CO[C@H]1C[C@@H](O)C12CCN(C(=O)CCc1ccc(-c3cccs3)o1)CC2,?,?,25.1µM,–
Fc1ccc2c(c1)nc1n2[C@@H](CNC2CCC2)COC1,71µM,–,?,–
Cc1nc(-c2ccc(Cl)cc2)n(Cc2ccccc2F)c(=O)c1CCO,?,–,45µM,–
CSCCCN1CCC2(CC1)CCN(Cc1ccsc1)CC2CO (centres undefined),–,–,–,–
CCOC(=O)C1CCN(C(=O)Cc2ccc(N(Cc3ccccc3)C(=O)c3ccco3)cc2)CC1,?,–,39.8µM,–
SMILES,NIH3T3 tox,hNpr1 antagonist,HEK cytotox,FLuc inh
COc1ccc(-c2cc(N3CCN(C(=O)c4ccc(C#N)cc4)CC3)n[nH]2)cc1,?,–,?,–
Cc1cnc(NC(=O)c2ccc3c(c2)OCCN(Cc2ncccn2)C3)s1,–,–,?,40µM
Cn1ncc2c(C(=O)NCC(=O)OC(C)(C)C)cc(-c3ccccc3C(F)(F)F)nc21,?,·,45µM,·
O=C(COc1ccccc1)N1CCCC(c2noc(COc3ccccc3)n2)C1 (centres undefined),?,–,?,?
COCCNc1ncc(-c2cccc(F)c2)c2c1OCC2,?,–,?,79µM
COc1ccc(C(=O)N2CCc3cn(C)c4cccc(c34)C2)c(C)c1,?,–,22µM,–
Cc1ccc([S+](=O)([O-])NCCNC(=O)c2ccc(-c3cccc(C(F)(F)F)c3)cc2)cc1,–,·,–,·
O=C([C@@H]1C[C@H](F)CN1C(=O)Nc1cccc(C(F)(F)F)c1)N1CCc2ccccc2C1,22µM,–,32µM,–
COC(=O)CNC(=O)C1CCCN1C(=O)c1cccc(-c2cccc(OC)c2)c1 (centres undefined),?,·,45µM,·
Cc1ccccc1-c1nccn2c(C3CN(Cc4ccc(O)cc4)C3)ncc12,79µM,–,?,–
COc1ccc(-c2cc(N3CCCC(NC(=O)c4ccc(C)nc4)C3)n[nH]2)cc1 (centres undefined),?,–,–,35µM
CCC(C(=O)N1CCCN(c2cc(-c3ccc(OC)cc3)[nH]n2)CC1)c1ccccc1 (centres undefined),?,–,40µM,–
COc1ccc(-c2ccc3c(c2)C(=O)N2C[C@@H](NS(=O)(=O)c4ccc(F)cc4)C[C@H]2C(=O)N3)c(OC)c1,?,–,28µM,–
COc1ccc(F)cc1-c1ccc(CN2CCC(NC(=O)c3cccnc3)C2)cc1 (centres undefined),?,·,50µM,·
Cc1noc(C)c1-c1cc2c(cc(-c3ccccc3)n2C)c(-c2cnn(C)c2)n1,11.2µM,–,20µM,–
CC(C)(Oc1nn(Cc2cccc(Cl)c2)c2ccccc12)C(=O)NCC[S+](C)(=O)[O-],?,?,?,–
COCCNC(=O)c1ccc2nnc(-c3ccccc3OC)n2c1,–,·,–,·
CCc1nc2c(c(-c3ccc(O)cc3)n1)CN(C(=O)c1ccccc1)CC2,–,·,–,·
CCN1CCN(CC(O)COc2cccc(CNC3(c4ccccc4)CC3)c2)CC1 (centres undefined),?,–,32µM,–
COc1ccc(NC(=O)O[C@@H]2CO[C@H]3[C@@H]2OC[C@@H]3NS(=O)(=O)c2ccc3ccccc3c2)cc1,?,–,?,?
O=S(=O)(Cc1ccccc1)N1CCC(OC2CCN(Cc3ccccc3)CC2)CC1,?,–,?,–
COc1ccccc1N1CCN([C@@H]2[C@H](O)[C@H](CO)O[C@@H]2CNS(=O)(=O)c2ccc(Cl)cc2)CC1,–,–,?,–
COc1ccc(NC(=O)NC[C@H]2Cn3cc(-c4ccc(C)cc4)nc3CO2)cc1,?,–,?,–
CC(C)(Oc1nn(Cc2cccc(Cl)c2)c2ccccc12)C(=O)NCCCn1ccnc1,32µM,?,50µM,–
Clc1cc(NCc2cccs2)n2nccc2n1,?,?,39.8µM,–
SMILES,NIH3T3 tox,hNpr1 antagonist,HEK cytotox,FLuc inh
COc1cccc(-c2ccc(CN3CCCC(NC(=O)c4ccncc4)C3)cc2)c1 (centres undefined),?,·,22µM,·
Cc1cc2c(-c3cccc(O)c3)nc(-c3c(C)noc3C)cc2[nH]1,35µM,–,45µM,–
COc1ccccc1-c1[nH]nc2ncc(C(=O)NCC3CCOCC3)nc12,40µM,–,–,–
O=C(NC1CCCC1)C1CCCN(Cc2cccc(-c3ccc(F)cc3F)c2)C1 (centres undefined),40µM,·,40µM,·
COCC(=O)NC1CCCc2c1[nH]c1c(Cl)cccc21 (centres undefined),–,–,?,–
CCOC(=O)C1CCN(C(=O)c2ccc3nnc(CC4CC4)n3c2)CC1,–,·,–,·
CN1CCN(C(=O)C[C@@H]2CCNC[C@@H]2Cc2cc(-c3ccc(C(C)(C)C)cc3)on2)CC1,79.4µM,–,?,–
COCc1ccc2c(c1)c(OC(C)(C)C(=O)N1CC(O)C1)nn2Cc1cccnc1,79µM,–,–,–

# Screening results deposited in PubChem by National Center for Advancing Translational Sciences (NCATS).
